Screening results (PubChem BioAssay)
Shiga toxin inh: A qHTS for Small Molecule Inhibitors of Shiga Toxin. Vero cells, Shiga toxin protein synthesis inhibition reporter. inhibition, % at 38.7 µM. actives 9.2% (n = 290,000). AID 2315, 2010; in the data active = inhibition mostly above about 28%, no sharp cut-off; inactive = mostly below about 43%; note: 0% is about no effect
Sm TGR block: qHTS Assay for the Inhibitors of Schistosoma Mansoni Peroxiredoxins. Schistosoma mansoni thioredoxin glutathione reductase (TGR), Q962Y6. purified TGR, DTNB reduction, TNB absorbance 405 nm. Potency, µM (top dose mostly 114 µM), for inactives: at the highest dose activity change, negative = inhibition, usual class: inhibitors. actives 3% (n = 360,000); note: potency is the fitted concentration of half-maximal effect; % is set by controls: 0 for no effect and ±100 for the full control effect; nearly all actives have a fitted effect of over 60% in size
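First, TGR (20 nM dispensed) and NADPH were mixed with compound. Second, a 15 min room-temperature incubation followed. Third, further NADPH and then DTNB were added to start the reaction. Finally, TNB absorbance was monitored kinetically.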
TbPYK inhibitor: qHTS of Trypanosoma Brucei Inhibitors | TbPYK enzyme, Kinase-Glo Plus ATP luminescence, 45 min | Potency, µM (series often up to 76.8 µM), for the others: at the top dose activity, negative = inhibition, most hits filed as inhibitors | actives 0.12% (n = 410,000) | AID 624173, 2012; note: potency is the fitted concentration of half-maximal effect; % is set by controls: 0 for no effect and ±100 for the full control effect; nearly all actives have a fitted effect of over 50% in size
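Enzyme and substrate buffer are dispensed first and compound is pin-transferred. ADP at 130 uM final then starts the reaction, which runs 45 min at room temperature. Detection reagent is added for 10 min before luminescence is imaged.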
Giardia FBPA inh: qHTS Assay for Inhibitors of Fructose-1,6-bisphosphate Aldolase from Giardia Lamblia. purified Giardia FBPA. actives 0.71% (n = 290,000). AID 2451, 2010. A8B2U2. Potency, µM (highest dose often 59.6 µM), without a hit: top-dose activity, negative = inhibition, actives largely listed as inhibitors; note: potency is the fitted concentration of half-maximal effect; % is set by controls: 0 for no effect and ±100 for the full control effect; nearly all actives have a fitted effect of over 55% in size
Target sequence (A8B2U2 whole entry, looked up): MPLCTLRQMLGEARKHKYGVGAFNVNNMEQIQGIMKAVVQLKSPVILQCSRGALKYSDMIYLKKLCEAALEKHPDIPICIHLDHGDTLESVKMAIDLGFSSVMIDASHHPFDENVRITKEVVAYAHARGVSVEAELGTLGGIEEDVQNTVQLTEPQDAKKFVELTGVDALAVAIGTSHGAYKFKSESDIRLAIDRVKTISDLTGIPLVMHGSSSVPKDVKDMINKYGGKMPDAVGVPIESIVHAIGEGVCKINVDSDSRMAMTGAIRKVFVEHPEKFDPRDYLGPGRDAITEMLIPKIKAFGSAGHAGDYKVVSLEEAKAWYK
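Giardia FBPA (40 nM reagent) was preincubated 10 min at RT with compound (up to 57.5 uM final), then substrate plus GAPDH/TPI/NAD/arsenate coupling system with diaphorase/resazurin was added; resorufin fluorescence (525/598 nm) was read after 20 min.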
LmPK inhibitor: qHTS Assay for Inhibitors of Leishmania Mexicana Pyruvate Kinase (LmPK). Q27686. purified LmPK, Kinase-Glo ATP luminescence, 1 h. Potency, µM (series often up to 57.5 µM), for inactives: at the highest dose activity change, negative = inhibition, hits mostly inhibitors. actives 0.37% (n = 290,000); note: potency is the fitted concentration of half-maximal effect; % is set by controls: 0 for no effect and ±100 for the full control effect
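Purified LmPK (0.1 nM) converted ADP (0.1 mM) to ATP with PEP (0.5 mM) in imidazole buffer pH 7.2 with KCl and MgCl2, 1 h at room temperature. ATP was read by Kinase-Glo luminescence; data normalized to uninhibited and no-enzyme controls.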
CHX counter: Cycloheximide Counterscreen for Small Molecule Inhibitors of Shiga Toxin. AID 2314, 2010. max response, %. cell reporter, cycloheximide protein synthesis inhibition counterscreen. actives 12% (n = 300,000); in the data active = max response mostly above about 13%, no sharp cut-off; inactive = mostly below about 14%; note: read at 38.3 µM for the half of the compounds with a filed dose; 0% is about no effect
* marks the source's active call; other numbers are inactive results; ? = inconclusive; . = not tested or not shown; + = active, no number; [ ] = remark or other dose. This excerpt belongs to a sample that is enriched for hits. Unless noted, calls come from the whole dose curve; as a rule, active = well fitted curve in the direction sought with a large enough effect; inconclusive = small, poorly fitted or top-dose-only effect, or another doubt; inactive = no such curve, though single readings can be large; an effect the other way counts as inactive or inconclusive.

SMILES	Shiga toxin inh	Sm TGR block	TbPYK inhibitor	Giardia FBPA inh	LmPK inhibitor	CHX counter
COC(=O)CSc1ncccc1-c1nc2ccccc2[nH]1	+	4%	0%	-1%	-2%	24*
CC(=O)c1ccc(N2Cc3ccccc3/C2=N\C(=O)Nc2ccc(Cl)cc2)cc1	33*	3%	7%	3%	1%	43*
CCCCNC(=O)CS(=O)Cc1nc(-c2cccc(C)c2)oc1C (centres undefined)	-5	?	-3%	6%	0%	-2
O=C(Cn1c(=O)n(Cc2ccc(F)cc2)c(=O)c2sc3ccccc3c21)NCc1ccccc1Cl	.	22%	-1%	.	.	.
Cc1cc(-c2nc3cccnc3s2)ccc1NS(=O)(=O)c1cccs1	138*	10%	-1%	16%	-16%	48*
Clc1ccccc1CSc1nnc(-c2ccncc2)o1	54*	-10%	4%	.	1%	47*
O=C(CSc1ncccn1)NCc1ccccc1Cl	68*	2%	-1%	-3%	-6%	50*
Cc1ccc(CN=c2c([N+](=O)[O-])nn(-c3ccc4c(c3)OCCO4)n2O)cc1	164*	-3%	-8%	-9%	-1%	73*
COCCn1c(=NC(=O)c2cccs2)sc2cc(NC(C)=O)ccc21	-6	-3%	-5%	4%	-2%	-4
CC(C)(C)NC(=O)C(=O)NNC(=O)c1ccccc1	13	5%	3%	-25%	2%	-2
Cc1cccc(NC(=O)C2CCCN(S(=O)(=O)c3cnc[nH]3)C2)c1C (centres undefined)	.	?	2%	.	.	.
CC(CC(=O)N1CCc2ccccc21)n1cccn1 (centres undefined)	25	1%	1%	3%	0%	27*
C=CCn1c(N/N=C/c2ccc(O)cc2)nc2ccccc2c1=O	153*	3%	2%	-12%	-16%	36*
CS(=O)(=O)N(Cc1ccccc1)c1ccc(C(=O)Nc2ccccc2C(=O)O)cc1	.	-28%	-6%	-1%	6%	1
Cc1ccc(OCC(=O)Nc2ccc(S(=O)(=O)Nc3onc(C)c3C)cc2)cc1	-12	89µM*	-3%	22%	1%	-3
O=C(Cc1ccc(Cl)c(Cl)c1)N/N=C/c1cccnc1	-5	0%	5%	7%	5%	6
COc1ccc(/C=N/NC(=O)CN2CCSCC2)cc1C	26	0%	0%	-22%	-2%	18*
O=C(Nc1nccs1)c1ccc(NC(=O)c2ccco2)cc1	86*	-7%	6%	-15%	-1%	47*
COc1ccc(S(=O)(=O)NCC(c2ccco2)S(=O)(=O)c2cccs2)cc1OC (centres undefined)	.	0.28µM*	-5%	.	.	.
CC(C)c1ccc(C(=O)CC2(O)C(=O)N(CCc3ccccc3)c3ccc(Cl)cc32)cc1 (centres undefined)	.	-4%	1%	.	.	.
Cc1nc2ccc(Cc3ccc4nc(C)[nH]c4c3)cc2[nH]1	1	-6%	3%	2%	-6%	-2
O=C(COc1ccc(Br)cc1)N1CCCCCC1	44	3%	8%	4%	8%	14*
Cc1cccc(-n2c(C)nc3c(cnn3-c3ccc(F)cc3)c2=O)c1	31	7%	0%	-1%	-4%	39*
CCCC(=O)Nc1nnc(-c2ccc3c(c2)OCO3)s1	-3	-6%	0%	5%	-1%	-1
O=C(Nc1nc2c(s1)CN(Cc1ccccc1)CC2)C1CCC1	74*	-32%	3%	-8%	0%	31*
SMILES	Shiga toxin inh	Sm TGR block	TbPYK inhibitor	Giardia FBPA inh	LmPK inhibitor	CHX counter
COc1c(C)cccc1C(=O)Nc1ccc(CN2CCOCC2)cc1	44*	4%	-5%	-2%	-12%	47*
CN(C)CCNC(=O)c1coc(=O)c(Br)c1	-8	0%	0%	9%	2%	1
CN1CCN(C(=S)NC(=O)/C=C/c2ccccc2Cl)CC1	27	-4%	-7%	-22%	-4%	9
COc1ccc(N2C3=[N+](CC2(C)O)c2ccccc2CC3)cc1 (centres undefined)	12	-21%	-7%	-3%	4%	22*
Cc1ccc(Nc2nc(-c3c(C)nc4ccccn34)cs2)cc1	-11	5%	-10%	-24%	0%	-1
COc1cccc(/C=N/NC(=O)NC23CC4CC(CC(C4)C2)C3)c1O	.	.	-2%	.	.	.
O=C(CSc1nc(-c2ccc(F)cc2)cs1)N1CCOCC1	77	-1%	-9%	0%	-5%	45*
Cc1csc(NC(=O)c2nc3nccc(C)n3n2)n1	72*	-31%	?	?	-9%	18*
O=C(CN1C(=O)COc2ccc(S(=O)(=O)N3CCOCC3)cc21)N1CCN(c2ccccc2)CC1	.	2%	-1%	.	.	.
COc1ccc2c(c1)CC(C(=O)Nc1cc(Cl)ccc1C)CO2 (centres undefined)	.	-5%	8%	.	.	.
CCOc1ccccc1CNS(=O)(=O)c1cc2c(cc1C)NC(=O)CO2	.	3%	-13%[15.4 µM]	.	.	.
O=C1c2ccccc2NC(c2ccc3c(c2)OCCO3)N1c1ccc2c(c1)OCCO2 (centres undefined)	81*	0%	-4%	-5%	-11%	44*
Cc1nc(-c2ccccn2)sc1C(=O)Nc1ccc(F)cc1F	59*	8%	3%	-1%	5%	31*
O=C(C#Cc1ccccc1)Nc1cccc(F)c1	128*	-36%	9%	3%	0%	60*
S=c1nc(-c2ccccc2)n(Cc2ccco2)c2c1CCCC2	-12	35µM*	.	-12%	-1%	-1
COc1ccc(-c2nc(SCC(=O)Nc3ccc4c(c3)OCCO4)c(-c3ccc(C)cc3)[nH]2)cc1OC	.	2%	-7%	.	.	.
CC(=O)N1CCN(c2nc(-c3ccco3)c3c(c2C#N)CC(C)(C)SC3)CC1	-12	11µM*	-15%	-11%	5%	2
COCCNC(=O)/C(C#N)=C/c1ccc(SC)cc1	65*	-6%	-1%	3%	-5%	30*
Cc1cc(SCC(=O)Nc2nsc(-c3ccc(C(C)(C)C)cc3)n2)nc2ccccc12	.	6%	-2%	.	.	.
